Source: PubChem BioAssay (several laboratories)
M1 antagonist – antagonists of rat M1 muscarinic receptor; CHO-M1 cells, Fluo-4 calcium, ACh EC80 antagonist mode; active compounds read low; P08482; B-score at 10 µM; 64,000 tested, 3.4% active;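 active means calcium fluorescence response, raw or row-and-column corrected B-score, differing from the plate sample mean either way at a set confidence level, mostly lower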
Target sequence (P08482 whole entry, looked up): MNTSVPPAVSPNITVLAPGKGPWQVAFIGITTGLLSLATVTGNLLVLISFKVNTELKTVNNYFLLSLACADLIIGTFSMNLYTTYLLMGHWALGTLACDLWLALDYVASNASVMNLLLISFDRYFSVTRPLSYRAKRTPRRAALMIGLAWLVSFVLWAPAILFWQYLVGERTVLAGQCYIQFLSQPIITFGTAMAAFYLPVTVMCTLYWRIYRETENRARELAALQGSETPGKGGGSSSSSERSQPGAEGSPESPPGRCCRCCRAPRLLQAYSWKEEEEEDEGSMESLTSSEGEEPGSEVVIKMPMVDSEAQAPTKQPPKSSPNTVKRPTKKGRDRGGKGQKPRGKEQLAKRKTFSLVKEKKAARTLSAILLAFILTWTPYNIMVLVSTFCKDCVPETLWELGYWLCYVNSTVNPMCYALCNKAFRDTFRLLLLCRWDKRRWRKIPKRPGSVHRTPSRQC
Pyk2 oligo antag – blocks oligomerization of human Pyk2 in cells; Q14289; Q293 cells, Pyk2 FERM NanoBiT luminescence; active compounds read low; z-score (the deposit names both 25 µM and 10 µM); 99,000 tested, 0.83% active; AID 1347419;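 active means Z-score of -3 or lower, scaled per plate to the spread of control and sample wells; inactive means z-score above -3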;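 further: negative z-score means lost luminescence so less FERM oligomerization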
Cav32 inh – inhibitors of human Cav3.2 T-type calcium channel | O95180 | Cav3.2-expressing cells, Fluo-4 calcium fluorescence FDSS; active compounds read low | B-score at 10 µM | 100,000 tested, 4% active | AID 449739;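 active means single-dose well whose peak fluorescence ratio is a statistical outlier from its plate by either plate-standardised score or position-corrected B-score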
M1 ag – activates the M1 muscarinic receptor. CHO-M1 cells, Fluo-4 calcium fluorescence, agonist mode; active compounds read high. B-score at 10 µM. AID 626. 64,000 tested, 3% active;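 active means fluorescence rise, raw or as B-score row- and column-corrected plate score, outside the 99.7% band of its plate's samples, either direction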
M1 antag conf – confirmation of rat M1 muscarinic receptor antagonists | shares compounds with M1 antagonist | CHO-M1 cells, Fluo-4 calcium, ACh EC80 antagonism; active compounds read low | calcium response (max-min fluorescence) at 10 µM | 1,700 tested, 43% active | AID 677;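 active means calcium response below the same-plate mean of wells given acetylcholine alone at its 80%-effect dose, minus 3 SD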
mGluR4 antag – acts on human mGluR4 in M1 antagonist selectivity test | 1,700 tested, 0.9% active | shares compounds with M1 antagonist | CHO-mGluR4 calcium flux, Fluo-4 fluorescence, glutamate EC80; active compounds read low | AID 678 | fluorescence response (max-min) at 10 µM;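 active means fluorescence response below the plate's average for near-maximal glutamate wells, less 3 SD of those wells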;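 further: raw unnormalized fluorescence span taken in the window right after glutamate addition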
A number is an active result. In the library only some 7.1% were active in any assay of this set; here they are far more common.

CCOC(=O)CN1C(=O)N[C@@H](c2ccco2)C(C(=O)OC)=C1C was read as Cav32 inh inactive.
Screening CN(C)S(=O)(=O)c1cccc(-c2nnc(SCc3ccc4c(c3)OCCO4)o2)c1 returned M1 antagonist -12, Pyk2 oligo antag inactive, Cav32 inh inactive, M1 ag inactive, M1 antag conf inactive and mGluR4 antag inactive.
Screening NC(=O)C1(N2CCCCC2)CCN(C(=O)CSc2nc(C(F)(F)F)cc(=O)[nH]2)CC1 returned M1 antagonist -3.5, Pyk2 oligo antag inactive, Cav32 inh inactive, M1 ag inactive, M1 antag conf inactive and mGluR4 antag inactive.
`CN(C[C@H](Cc1ccccc1)N(C[C@H](Cc1ccccc1)N(CC1(c2ccccc2)CC1)N=O)N=O)N=O` gave Cav32 inh inactive.
`O=C1c2ccccc2CN1CCNS(=O)(=O)c1ccc(Cl)cc1` gave M1 antagonist -1.82, Pyk2 oligo antag inactive, Cav32 inh inactive, M1 ag inactive, M1 antag conf inactive and mGluR4 antag inactive.
Screening COc1ccc(OC)c(S(=O)(=O)Nc2cccc(F)c2)c1 returned Pyk2 oligo antag inactive and Cav32 inh inactive.
`c1ccc(-c2nnc(SCCC3OCCCO3)o2)cc1` gave Pyk2 oligo antag inactive.
Screening Cc1cccc(-c2nc(CS(=O)CC(=O)NCc3cccs3)c(C)o2)c1 (centres undefined) returned Cav32 inh inactive.
CCNS(=O)(=O)c1ccc(NC(=O)Cc2ccc(F)cc2)cc1 was read as M1 antagonist -5.5, Pyk2 oligo antag inactive, Cav32 inh inactive, M1 ag inactive, M1 antag conf 561 and mGluR4 antag inactive.
O=C(N[C@@H](Cc1ccccc1)C(=O)O)c1c(F)c(F)c(F)c(F)c1F was read as Cav32 inh inactive.
For CCCCNC(=O)N1CCOCCOCCN(C(=O)NCCCC)CCOCC1 the results were M1 antagonist -2.3, Pyk2 oligo antag inactive, Cav32 inh inactive, M1 ag inactive, M1 antag conf inactive and mGluR4 antag inactive.
Screening COCc1[nH]nc2c1C(c1ccsc1)C(C#N)=C(N)O2 (centres undefined) returned M1 antagonist -2.7, Pyk2 oligo antag inactive, Cav32 inh inactive, M1 ag inactive, M1 antag conf inactive and mGluR4 antag inactive.
Screening Cc1ccc(N2C(=O)CSC23C(=O)Nc2ccccc23)cc1 (centres undefined) returned M1 antagonist -3.2, Pyk2 oligo antag inactive, Cav32 inh inactive, M1 ag inactive, M1 antag conf inactive and mGluR4 antag inactive.
For CNC(=O)[C@@]1(C)C=C[C@@H](Cc2ccccc2)N1C(=O)OC the results were Cav32 inh inactive.
`O=C1CC(N2CCN(C/C=C/c3ccccc3)CC2)C(=O)N1Cc1cccs1` (centres undefined) gave M1 antagonist -19, Pyk2 oligo antag inactive, Cav32 inh inactive, M1 ag inactive, M1 antag conf 23 and mGluR4 antag inactive.
O=C(NCCN1CCCCCC1)C1CCC(CNS(=O)(=O)c2cccc3cccnc23)CC1 (centres undefined) was read as M1 antagonist -1.99, Cav32 inh inactive, M1 ag inactive, M1 antag conf inactive and mGluR4 antag inactive.
For CC1(C)Cc2c(sc3c2C2=NCCN2C=N3)CS1 the results were M1 antagonist -5.43, Pyk2 oligo antag inactive, Cav32 inh inactive, M1 ag inactive, M1 antag conf 411 and mGluR4 antag inactive.
Cc1nnc(NC(=O)CSc2nnc(-c3ccoc3C)n2CC(C)C)s1 was read as M1 antagonist inactive, Pyk2 oligo antag inactive, Cav32 inh inactive and M1 ag inactive.
CCC(=O)c1ccc(OCC(O)CN(C)C2CCCCC2)cc1 (centres undefined) was read as M1 antagonist -5.5, Pyk2 oligo antag inactive, Cav32 inh inactive, M1 ag inactive, M1 antag conf 480 and mGluR4 antag inactive.
COc1cc(NC(=O)c2cccs2)cc(OC)c1 was read as M1 antagonist -3.42, Pyk2 oligo antag inactive, Cav32 inh inactive, M1 ag inactive, M1 antag conf inactive and mGluR4 antag inactive.
`Cc1nn(-c2ccccc2C(=O)O)c(=O)c2ccccc12` gave M1 antagonist inactive, Pyk2 oligo antag inactive, Cav32 inh inactive and M1 ag inactive.
